Here are results for 10 compounds from PubChem BioAssay (NCATS).

“And” between values parts separate entries of the source, which are not always exact repeats. Equal values may be shown once. Results filed as inconclusive are left out. The source made the active and inactive calls. Unless noted, calls come from the whole dose curve.

The target of assay [1] is Estrogen receptor (Homo sapiens) (UniProt P03372). Nature of the assay: qHTS assay for small molecule antagonists of estrogen receptor alpha signaling (AID 588513; active = well fitted curve in the direction sought with a large enough effect in the signal ratio, with a control signal flat, not every such curve was filed as active; the % refers to the signal ratio; note: % is set by controls: 0 for no effect and ±100 for the full control effect). The procedure, abridged: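 Antagonist mode: inhibition of 0.5 nM 17-beta-estradiol-driven beta-lactamase reporter in HEK 293 ER-alpha-UAS-bla cells, 18 h at 37C, CCF4 readout after 2 h at RT. Normalised to estradiol and DMSO; titration fitted to Hill.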
A general note: In qHTS, concentration-response curves come from the screen itself.

Assay [2] has the same target. Description: qHTS assay for small molecule agonists of estrogen receptor alpha signaling (AID 588514).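 Note: 0% = vehicle only and 100% = reference agonist; nearly all actives have a fitted effect of over 70% in size.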 The procedure, abridged:
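Read-out: CCF4 fluorescence from a beta-lactamase reporter in ER-alpha-UAS-bla HEK 293 cells after 18 hrs of compound exposure at 37 C. Normalized to 20 nM 17-beta-estradiol (100%) and DMSO (0%).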

Assay [3] deals with Glucocorticoid receptor (Homo sapiens) (UniProt P04150). Description: qHTS assay for small molecule agonists of glucocorticoid receptor signaling (AID 588532; active = well fitted curve in the direction sought with a large enough effect in the signal ratio, with a control signal flat; the % refers to the signal ratio;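 note: 100% = dexamethasone at 0.1 µM and 0% = DMSO only wells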). Particulars: HeLa MMTV-bla, beta-lactamase ratio, agonist, 18 h; stronger effect = higher value; percent of dexamethasone control, DMSO zero. The procedure, abridged: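 Titration series, up to 92 uM, applied to GRE-bla HeLa cells for 18 h at 37 C. Detection by CCF4 FRET substrate after 2 h at RT.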

The target of assay [4] is Peroxisome proliferator-activated receptor gamma (Homo sapiens) (UniProt P37231). Description: qHTS assay for small molecule agonists of peroxisome proliferator-activated receptor gamma signaling (AID 588536; active = well fitted curve in the direction sought with a large enough effect in the signal ratio, with a control signal flat, not every such curve was filed as active; the % refers to the signal ratio;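 note: 0% = DMSO basal wells and 100% = rosiglitazone at 2 µM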). In short, it runs like this: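 This is an agonist-mode beta-lactamase reporter assay in HEK293 PPAR-gamma-UAS-bla cells with 1% charcoal/dextran FBS. Compound titrations ran 16 h at 37 C before CCF4 detection. EC50 and efficacy are Hill fits scaled to 2 uM rosiglitazone (100%) and DMSO basal.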

The target is the same in assay [5]. Nature of the assay: qHTS assay for small molecule antagonists of peroxisome proliferator-activated receptor gamma signaling (AID 588537; active = well fitted inhibition curve with a large enough effect in the signal ratio, with a control signal flat, not every such curve was filed as active; the % refers to the signal ratio;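 note: reporter cells co-stimulated with 50 nM rosiglitazone agonist during compound treatment; % of control where 0% means no effect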). In short, it runs like this: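 HEK293 cells, PPAR-gamma-UAS-bla, 3000/well. Pre-incubation 6-6.5 h, 37 C. Compound titration with rosiglitazone 50 nM final, 16 h. CCF4 dye, 2 h RT, dual-emission fluorescence.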
Assay [6] concerns the target Vitamin D3 receptor (Homo sapiens) (UniProt P11473). Description: qHTS assay for small molecule antagonists of vitamin D receptor signaling (AID 588541).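 Note: receptor activated by calcitriol during compound treatment; series mostly up to about 77 µM; % is set by controls: 0 for no effect and ±100 for the full control effect.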 The procedure, abridged: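 VDR-UAS-bla HEK293T cells (2000/well, 2% charcoal-stripped FBS) were treated with titrated compounds plus 1-alpha,25-dihydroxyvitamin D3 (50 nM or 3 nM final) for 16 h at 37 C. CCF4 beta-lactamase fluorescence was read; Hill fits gave IC50.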

Assay [7] shares this target. Description: qHTS assay for small molecule agonists of vitamin D receptor signaling (AID 588543).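 Note: 0% = DMSO basal and 100% = reference agonist control.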 The procedure, abridged: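 Agonist-mode beta-lactamase reporter: HEK293T VDR-UAS-bla cells in charcoal-stripped 2% FBS, compound series 16 h 37 C, CCF4 2 h RT. EC50 from Hill fit, scaled against DMSO and 50 nM calcitriol control.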
The nature of assay [8]: qHTS assay for small molecule agonists of retinoid X receptor alpha signaling (AID 588544).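 For activation: 0% = DMSO basal wells and 100% = reference agonist.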 Particulars: HEK293T RXRa-UAS-bla, beta-lactamase reporter, 18 h; 530 nm emission.
Assay [9] addresses Retinoic acid receptor RXR-alpha (Homo sapiens) (UniProt P19793). Described as above.
Assay [10] is described as follows: qHTS assay for small molecule antagonists of retinoid X receptor alpha signaling (AID 588546).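 Note: cells stimulated with 9-cis-retinoic acid as agonist; % is set by controls: 0 for no effect and ±100 for the full control effect.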 Particulars: HEK293T RXRa-UAS-bla, beta-lactamase ratio, antagonist mode; measured here: W530 green channel, cytotoxicity proxy. The procedure, abridged: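 Beta-lactamase reporter inhibition, read as CCF4 fluorescence ratio (ex 405, em 460/530 nm) after 2 h at RT. HEK293T UAS-bla cells, 2500/well, were stimulated with 9-cis-RA at 500 or 100 nM final alongside test compound for 18 h at 37 C.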

The target of assay [11] is Peroxisome proliferator-activated receptor delta (Homo sapiens) (UniProt Q03181). Description: qHTS assay for small molecule agonists of peroxisome proliferator-activated receptor delta signaling (AID 588534).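 Note: 0% = DMSO basal wells and 100% = positive control agonist at 10 µM.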 The procedure, abridged:
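Titration series tested in agonist mode on beta-lactamase reporter cells; 18 hrs at 37 C after a 5 hr pre-incubation. Readout: CCF4 fluorescence, 2 hrs RT. Hill equation gives EC50 and maximal response.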

Assay [12] is described as follows: qHTS assay for small molecule antagonists of peroxisome proliferator-activated receptor delta signaling (AID 588535; active = well fitted inhibition curve with a large enough effect in the signal ratio, with a control signal flat, not every such curve was filed as active; the % refers to the signal ratio;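 for max response: cells co-treated with a PPAR-delta agonist as stimulator during compound exposure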). Particulars: HEK293T PPARd-UAS-bla, beta-lactamase FRET ratio, 18 h; 460 nm channel. The procedure, abridged: (§1)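 Compounds tested in titration on PPAR-delta-UAS-bla HEK293T cells grown in charcoal/dextran-stripped serum (2%); beta-lactamase activity read via CCF4 emission at 460 and 530 nm.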

Assay [13] deals with Peroxisome proliferator-activated receptor delta (Homo sapiens) (UniProt Q03181). The assay is described as above. In short, it runs like this: as §1
The target of assay [14] is Thyroid hormone receptor beta (Homo sapiens) (UniProt P10828). Nature of the assay: qHTS assay for small molecule agonists of thyroid hormone receptor beta signaling (AID 588545).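 Note: 0% = DMSO only and 100% = 10 nM T3.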 In short, it runs like this:
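TR-UAS-bla-GripTite HEK 293 cells in medium with 2% charcoal/dextran FBS, 0.1 mM NEAA and 1 mM sodium pyruvate were treated with titrated compounds for 18 hrs at 37 C. Beta-lactamase reporter was read with CCF4 dye (ex 405, em 460/530 nm); EC50 from Hill fits.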

The target in assay [15] is Androgen receptor (Homo sapiens) (UniProt P10275). Nature of the assay: qHTS assay for small molecule agonists of androgen receptor signaling (AID 588515; active = well fitted curve in the direction sought with a large enough effect in the signal ratio, with a control signal flat; the % refers to the signal ratio; note: % is set by controls: 0 for no effect and ±100 for the full control effect). Particulars: AR-UAS-bla HEK293, beta-lactamase ratio, agonist 16 h; stronger effect = higher value. The procedure, abridged: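 Stimulation of an AR-responsive β-lactamase reporter in GripTite HEK293 cells was measured after 16 h compound exposure at 37 °C, via CCF4 fluorescence after 2 h RT. EC50 from Hill fits, normalized to R1881 at 30 nM.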

The target of assay [16] is Bile acid receptor (Homo sapiens) (UniProt Q96RI1). Description: qHTS assay for small molecule antagonists of farnesoid X receptor signaling (AID 588526). Note: % is set by controls: 0 for no effect and ±100 for the full control effect. The procedure, abridged: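 Concentration-response titrations were fitted to the Hill equation for half-maximal inhibition and maximal response, with data normalised to 50 uM chenodeoxycholic acid and DMSO control wells. Cells: FXR-UAS-bla HEK293T, dialyzed FBS.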

The target is the same in assay [17]. Description: qHTS assay for small molecule agonists of farnesoid X receptor signaling (AID 588527).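 Note: series mostly up to about 77 µM; 0% = vehicle basal and 100% = reference agonist.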 Particulars: HEK293T FXR-UAS-bla, beta-lactamase ratio, 16 h; stronger effect = higher value. The procedure, abridged:
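Agonist-mode beta-lactamase reporter in GeneBLAzer FXR-UAS-bla HEK293T cells, titration up to 92 uM, 16 h exposure at 37 C, CCF4 fluorescence. Response scaled to DMSO (0%) and 100 uM chenodeoxycholic acid (100%), then Hill-fitted for EC50 and efficacy.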

The target in assay [18] is Androgen receptor (Homo sapiens) (UniProt P10275). Description: qHTS assay for small molecule antagonists of androgen receptor signaling (AID 588516; active = well fitted curve in the direction sought with a large enough effect in the signal ratio, with a control signal flat, not every such curve was filed as active; the % refers to the signal ratio; note: % is set by controls: 0 for no effect and ±100 for the full control effect). In short, it runs like this: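 Antagonist mode: inhibition of R1881-stimulated (10 nM final) bla reporter in GeneBLAzer AR HEK 293 cells, 16 h at 37C, compounds titrated. IC50 and efficacy from Hill-equation fits of 405/460–530 nm FRET ratios.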

Retinoic acid receptor RXR-alpha (Homo sapiens), sequence (P19793 whole entry, looked up): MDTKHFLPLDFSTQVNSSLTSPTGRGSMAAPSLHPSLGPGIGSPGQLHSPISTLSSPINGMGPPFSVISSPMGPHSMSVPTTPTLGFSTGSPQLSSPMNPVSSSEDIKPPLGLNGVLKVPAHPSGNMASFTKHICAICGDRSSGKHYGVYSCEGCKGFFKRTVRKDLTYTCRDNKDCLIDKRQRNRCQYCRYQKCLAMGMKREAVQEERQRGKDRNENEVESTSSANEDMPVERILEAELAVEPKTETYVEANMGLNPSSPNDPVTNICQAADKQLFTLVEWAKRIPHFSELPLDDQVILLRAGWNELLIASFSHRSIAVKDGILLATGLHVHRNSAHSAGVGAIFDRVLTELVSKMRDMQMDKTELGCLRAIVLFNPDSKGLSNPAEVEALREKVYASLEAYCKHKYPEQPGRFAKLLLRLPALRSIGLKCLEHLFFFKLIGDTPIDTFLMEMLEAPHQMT
Peroxisome proliferator-activated receptor gamma (Homo sapiens), sequence (P37231 whole entry, looked up): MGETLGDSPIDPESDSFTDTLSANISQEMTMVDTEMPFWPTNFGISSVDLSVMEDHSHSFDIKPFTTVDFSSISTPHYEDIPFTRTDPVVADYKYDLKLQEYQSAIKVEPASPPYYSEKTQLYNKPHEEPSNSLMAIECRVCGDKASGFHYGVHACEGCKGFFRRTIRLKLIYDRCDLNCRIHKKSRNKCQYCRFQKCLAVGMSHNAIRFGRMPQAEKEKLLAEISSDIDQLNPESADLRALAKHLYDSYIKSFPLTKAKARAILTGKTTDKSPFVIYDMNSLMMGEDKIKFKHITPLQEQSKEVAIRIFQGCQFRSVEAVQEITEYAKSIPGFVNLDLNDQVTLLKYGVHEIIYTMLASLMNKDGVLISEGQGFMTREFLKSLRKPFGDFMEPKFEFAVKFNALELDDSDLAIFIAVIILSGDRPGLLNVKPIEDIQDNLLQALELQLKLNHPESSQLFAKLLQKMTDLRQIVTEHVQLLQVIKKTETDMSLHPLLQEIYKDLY
Vitamin D3 receptor (Homo sapiens), sequence (P11473 whole entry, looked up): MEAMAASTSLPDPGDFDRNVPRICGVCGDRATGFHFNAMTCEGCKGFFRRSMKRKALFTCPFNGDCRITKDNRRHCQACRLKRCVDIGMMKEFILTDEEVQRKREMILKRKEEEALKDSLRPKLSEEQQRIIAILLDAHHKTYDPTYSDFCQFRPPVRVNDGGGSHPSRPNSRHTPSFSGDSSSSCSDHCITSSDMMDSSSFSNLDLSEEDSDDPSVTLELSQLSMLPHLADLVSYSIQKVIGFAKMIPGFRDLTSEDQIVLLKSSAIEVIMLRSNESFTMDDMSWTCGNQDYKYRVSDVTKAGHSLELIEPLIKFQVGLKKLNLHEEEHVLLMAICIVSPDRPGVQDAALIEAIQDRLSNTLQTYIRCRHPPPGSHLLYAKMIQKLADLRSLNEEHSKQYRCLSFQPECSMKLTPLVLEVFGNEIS
Glucocorticoid receptor (Homo sapiens), sequence (P04150 whole entry, looked up): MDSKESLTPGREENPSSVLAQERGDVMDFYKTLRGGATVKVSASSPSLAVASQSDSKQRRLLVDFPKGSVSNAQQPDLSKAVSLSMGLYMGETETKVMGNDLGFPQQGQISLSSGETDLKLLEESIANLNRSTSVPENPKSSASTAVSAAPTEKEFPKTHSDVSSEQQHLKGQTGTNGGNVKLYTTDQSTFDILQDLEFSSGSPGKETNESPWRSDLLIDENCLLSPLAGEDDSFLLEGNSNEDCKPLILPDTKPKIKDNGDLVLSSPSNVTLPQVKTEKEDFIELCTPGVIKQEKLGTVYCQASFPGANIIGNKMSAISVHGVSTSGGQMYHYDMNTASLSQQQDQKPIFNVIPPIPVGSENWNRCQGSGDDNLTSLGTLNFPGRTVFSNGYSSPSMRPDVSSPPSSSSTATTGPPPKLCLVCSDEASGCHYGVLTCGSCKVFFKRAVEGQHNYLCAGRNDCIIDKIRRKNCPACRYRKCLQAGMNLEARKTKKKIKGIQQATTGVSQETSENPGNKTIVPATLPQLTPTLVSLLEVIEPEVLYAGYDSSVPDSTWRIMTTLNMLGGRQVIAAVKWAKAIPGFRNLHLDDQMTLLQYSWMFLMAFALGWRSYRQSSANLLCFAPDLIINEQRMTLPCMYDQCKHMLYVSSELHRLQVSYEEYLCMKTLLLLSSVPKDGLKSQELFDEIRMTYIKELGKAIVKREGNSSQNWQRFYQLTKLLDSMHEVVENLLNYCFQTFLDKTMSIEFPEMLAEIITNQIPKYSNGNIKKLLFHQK
Bile acid receptor (Homo sapiens), sequence (Q96RI1 whole entry, looked up): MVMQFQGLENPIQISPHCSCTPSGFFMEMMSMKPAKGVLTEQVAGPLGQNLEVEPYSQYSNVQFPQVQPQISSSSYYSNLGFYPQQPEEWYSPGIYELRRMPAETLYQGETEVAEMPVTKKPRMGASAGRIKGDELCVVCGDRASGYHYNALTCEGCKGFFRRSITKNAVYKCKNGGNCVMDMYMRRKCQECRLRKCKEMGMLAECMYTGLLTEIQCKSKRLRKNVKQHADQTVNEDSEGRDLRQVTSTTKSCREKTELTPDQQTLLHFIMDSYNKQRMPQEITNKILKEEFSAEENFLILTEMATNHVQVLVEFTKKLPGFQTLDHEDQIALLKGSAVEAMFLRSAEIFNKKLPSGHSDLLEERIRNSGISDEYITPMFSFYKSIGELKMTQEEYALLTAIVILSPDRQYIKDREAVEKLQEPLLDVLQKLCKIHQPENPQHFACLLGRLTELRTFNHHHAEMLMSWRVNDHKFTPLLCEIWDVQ
Estrogen receptor (Homo sapiens), sequence (P03372 whole entry, looked up): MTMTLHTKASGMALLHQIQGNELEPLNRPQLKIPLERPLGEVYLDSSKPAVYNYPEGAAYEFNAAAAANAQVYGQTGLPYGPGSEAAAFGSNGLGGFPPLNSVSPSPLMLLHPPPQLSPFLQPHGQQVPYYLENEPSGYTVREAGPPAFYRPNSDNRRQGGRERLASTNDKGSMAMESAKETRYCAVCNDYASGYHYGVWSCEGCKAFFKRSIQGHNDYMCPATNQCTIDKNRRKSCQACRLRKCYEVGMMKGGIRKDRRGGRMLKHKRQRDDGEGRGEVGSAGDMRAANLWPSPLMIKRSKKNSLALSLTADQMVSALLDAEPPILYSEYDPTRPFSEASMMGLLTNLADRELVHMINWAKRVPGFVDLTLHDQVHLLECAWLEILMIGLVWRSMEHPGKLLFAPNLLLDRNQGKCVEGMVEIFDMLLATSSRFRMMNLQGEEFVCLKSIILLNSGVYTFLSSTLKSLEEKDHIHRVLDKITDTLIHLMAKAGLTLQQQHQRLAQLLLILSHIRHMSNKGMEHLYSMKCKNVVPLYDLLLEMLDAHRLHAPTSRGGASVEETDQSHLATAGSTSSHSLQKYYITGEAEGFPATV
Peroxisome proliferator-activated receptor delta (Homo sapiens), sequence (Q03181 whole entry, looked up): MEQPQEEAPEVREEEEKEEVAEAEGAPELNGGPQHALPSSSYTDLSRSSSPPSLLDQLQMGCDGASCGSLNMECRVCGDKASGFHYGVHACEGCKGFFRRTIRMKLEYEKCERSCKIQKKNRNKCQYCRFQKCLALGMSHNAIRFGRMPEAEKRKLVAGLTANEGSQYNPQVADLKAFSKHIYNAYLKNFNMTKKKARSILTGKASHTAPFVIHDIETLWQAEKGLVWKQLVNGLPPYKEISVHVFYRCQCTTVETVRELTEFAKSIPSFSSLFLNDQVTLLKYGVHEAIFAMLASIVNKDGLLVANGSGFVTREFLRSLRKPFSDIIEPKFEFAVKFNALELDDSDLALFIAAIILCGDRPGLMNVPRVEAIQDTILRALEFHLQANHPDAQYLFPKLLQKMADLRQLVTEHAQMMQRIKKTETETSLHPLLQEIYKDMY
Thyroid hormone receptor beta (Homo sapiens), sequence (P10828 whole entry, looked up): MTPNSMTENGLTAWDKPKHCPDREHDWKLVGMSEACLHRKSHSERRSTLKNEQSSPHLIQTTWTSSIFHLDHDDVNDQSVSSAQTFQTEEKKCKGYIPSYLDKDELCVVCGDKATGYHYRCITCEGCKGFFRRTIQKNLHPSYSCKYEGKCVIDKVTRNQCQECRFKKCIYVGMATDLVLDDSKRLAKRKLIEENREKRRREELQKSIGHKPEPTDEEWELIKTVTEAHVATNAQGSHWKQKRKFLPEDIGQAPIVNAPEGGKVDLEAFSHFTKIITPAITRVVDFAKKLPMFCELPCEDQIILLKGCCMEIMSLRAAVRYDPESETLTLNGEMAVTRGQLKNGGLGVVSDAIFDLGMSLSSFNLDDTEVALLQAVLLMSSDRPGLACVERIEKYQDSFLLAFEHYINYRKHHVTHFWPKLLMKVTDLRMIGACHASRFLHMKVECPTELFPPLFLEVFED

As to `CCOCCOC(C)=O`, the Potency result in assay [1], in assay [5], in assay [6] and in [9] was “inactive” each time. The outcome in assay [2], in assay [4] and in [7] was inactive. For the same compound, the activation in assay [3] was -2.6% (inactive). Further, the max response in [8] is -8.15%; in assay [10], -4.94%.
Consider `C1CCC(NC2CCCCC2)CC1`, for which the Potency entry in [1], in assay [13], in [5], in [6] and in assay [9] was “inactive” in each case. The call in [2], in assay [11], in [4], in assay [7] and in assay [14] was inactive. For the same compound, the activation in [3] is 3.43% (inactive) and -1% (inactive) and -4.74% (inactive). Further, the max response in assay [12] was 10% and 0.455%; in assay [8] it was -15% and -1.01% and -0.218%; in [10], -3.33% and -12% and -7.77%.
Turning to `O=C(Nc1ccccc1-c1ccc(Cl)cc1)c1cccnc1Cl`, the Potency result in assay [1] and in assay [6] was “inactive” each time. For the same compound, the outcome in assay [2], in assay [11], in assay [4], in assay [7] and in assay [14] was inactive. In addition, the activation in assay [3] is -16.1% (inactive). For the same compound, the max response in assay [10] was -4.9%.
Take `Nc1ccc([N+](=O)[O-])cc1`: the activation in assay [15] is 7.63% (inactive); in [17], -1.05% (inactive); in assay [3], 0.519% (inactive). The call in [16], in assay [4], in assay [7] and in [14] was inactive. Further, the Potency result in assay [6] and in assay [9] was “inactive” in each case. Moreover, the max response in assay [8] came to 6.91%; in assay [10], 1.67%.
In the case of `Nc1cccc2c(N)cccc12`, the Potency result in assay [18] and in assay [13] was “inactive” each time. Besides, the activation in assay [17] is -1.29% (inactive) and -1.59% (inactive); in [3] it was -1.46% (inactive). In addition, the max response in [12] was determined as 0.56%.
In the case of `OCCCBr`, the Potency entry in assay [1], in assay [5], in [6] and in [9] was “inactive” each time. The call in assay [2], in assay [4], in assay [7] and in [14] was inactive. Besides, the activation in assay [3] is -1.2% (inactive). The figures for the max response in assay [8] and in [10] were -10.8% and -9.62%, respectively.
`C=CCC1=C(C)C(OC(=O)C2C(C=C(C)C)C2(C)C)CC1=O` (stereo not given): the Potency result in assay [1], in assay [5], in [6] and in assay [9] was “inactive” in each case. Besides, the call in [2], in [4], in assay [7] and in assay [14] was inactive. For the same compound, the activation in [17] was 7.39% (inactive) and 8.42% (inactive); in assay [3], 11.4% (inactive) and 2.61% (inactive). Besides, the max response is -5.66% in [8]; -13.5% and -4.99% in assay [10].
For `Nc1ccc(Sc2ccc(N)cc2)cc1`, the Potency result in [1], in assay [5], in assay [6] and in assay [9] was “inactive” in each case. Moreover, the outcome in assay [16], in assay [4], in assay [7] and in [14] was inactive. Further, the activation was -1.33% (inactive) in [17]; 8.24% (inactive) and -4.53% (inactive) in [3]. For the same compound, the max response in assay [8] is 14.5% and 0.308%; in assay [10], 1.56% and -5.13%.
Regarding `c1ccc2occc2c1`, the Potency entry in assay [1] and in assay [5] was “inactive” in each case. For the same compound, the result in assay [2] was inactive. For the same compound, the activation in assay [17] was 3.58% (inactive) and 1.61% (inactive).
For `CC(C)(O)C(=O)Nc1ccc([N+](=O)[O-])c(C(F)(F)F)c1`, the Potency entry in assay [1] and in [9] was “inactive” each time. For the same compound, the outcome in [2], in assay [7] and in assay [14] was inactive. For the same compound, the max response was 11.6% in assay [8] and 15.1% in [10].
